Assay outcomes: PubChem BioAssay, National Center for Advancing Translational Sciences (NCATS)
NPC1 prom act: qHTS Assay for NPC1 Promoter Activators | Potency, µM (highest dose often 9.22 µM), for inactives: top-dose activation, most hits filed as activators | AID 485313, 2010 | 320,000 tested, 2.4% active | Huh7 NPC1 promoter luciferase reporter, 24 h; also: % of control where 0% means no effect; nearly all actives have a fitted effect of over 60% in size
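Luciferase expression driven by the NPC1 promoter was measured in stably transfected Huh7 cells after a 24 h compound incubation, using a luciferase reagent and a luminescence read.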
Luc counter: Counterscreen for Luciferase (Kinase-Glo TM) Inhibition; Kinase-Glo luciferase, ATP luminescence, 8 min; Potency, µM (doses to about 38.3 µM), without a hit: at the top dose activity change, negative = inhibition, actives largely listed as inhibitors; 200,000 tested, 0.28% active; AID 1379, 2008; Luciferin 4-monooxygenase (Photuris pensylvanica), Q27757; also: % is scaled to controls: 0 for no effect and ±100 for the full control effect; nearly all actives have a fitted effect of over 60% in size
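Light output from Kinase-Glo luciferase with luciferin and 10 uM ATP in 50 mM imidazole pH 7.2, KCl, MgCl2, Tween 20, BSA; compound pin-delivered, 8-min ambient incubation, then luminescence read.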
Rab9 prom act: qHTS Assay for Rab9 Promoter Activators; Potency, µM (doses to about 9.22 µM), for the others: at the top dose activation, negative = inhibition, usual class: activators; AID 485297, 2010; 320,000 tested, 2.8% active; Huh7 Rab9 promoter-luciferase reporter, luminescence, 24 h; also: % of control where 0% means no effect; nearly all actives have a fitted effect of over 60% in size
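Huh7 cells stably carrying a Rab9 promoter-luciferase reporter, 1500 cells per well in OP-MEM I with 10% FBS, treated with compound 24 hours at 37C. Luciferase activity read by luminescence after 10 minutes with Amplite reagent.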
SMN2 splice up: qHTS Assay for Enhancers of SMN2 Splice Variant Expression; HEK293 SMN2-luciferase splicing reporter, luminescence, 30-36 h; Potency, µM (series often up to 46.1 µM), for inactives: at the top dose activity change, positive = activation, hits mostly activators; 210,000 tested, 2.8% active; AID 1458, 2008; also: % of control where 0% means no effect; nearly all actives have a fitted effect of over 55% in size
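HEK293 cells carry an SMN2 minigene-luciferase reporter in which exon 7 inclusion puts luciferase in frame. Cells were seeded at 2000 cells/well, attached for 10-12 hours, then exposed to compounds for 30-36 hours at 37C before ONE-Glo luminescence.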
ELG1 genotox: qHTS screen for small molecules that induce genotoxicity in human embryonic kidney (HEK293T) cells expressing luciferase-tagged ELG1. HEK293T ELG1-luciferase reporter, luminescence, 16 h. Potency, µM (highest dose often 46 µM), without a hit: at the highest dose activity change, positive = activation, most hits filed as activators. 330,000 tested, 1.3% active; also: % of control where 0% means no effect; nearly all actives have a fitted effect of over 60% in size
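Screening used a luciferase reporter fused to human ELG1 in HEK293T cells. Luminescence was read on a CCD plate imager after 16 hr exposure and 30 min ONE-Glo incubation.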
FLuc counter: qHTS profiling assay for firefly luciferase inhibitor/activator using purifed enzyme and Km concentrations of substrates (counterscreen for miR-21 project); Potency, µM (series often up to 57.5 µM), without a hit: top-dose activity change, negative = inhibition, most hits filed as inhibitors; purified FLuc, Km substrates, luminescence inhibition; Luciferin 4-monooxygenase (Photinus pyralis), P08659; 360,000 tested, 6.9% active;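 also: plate controls were vehicle for no effect and reference inhibitor for full effect; nearly all actives have a fitted effect of over 55% in size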
Target sequence (P08659 whole entry, looked up): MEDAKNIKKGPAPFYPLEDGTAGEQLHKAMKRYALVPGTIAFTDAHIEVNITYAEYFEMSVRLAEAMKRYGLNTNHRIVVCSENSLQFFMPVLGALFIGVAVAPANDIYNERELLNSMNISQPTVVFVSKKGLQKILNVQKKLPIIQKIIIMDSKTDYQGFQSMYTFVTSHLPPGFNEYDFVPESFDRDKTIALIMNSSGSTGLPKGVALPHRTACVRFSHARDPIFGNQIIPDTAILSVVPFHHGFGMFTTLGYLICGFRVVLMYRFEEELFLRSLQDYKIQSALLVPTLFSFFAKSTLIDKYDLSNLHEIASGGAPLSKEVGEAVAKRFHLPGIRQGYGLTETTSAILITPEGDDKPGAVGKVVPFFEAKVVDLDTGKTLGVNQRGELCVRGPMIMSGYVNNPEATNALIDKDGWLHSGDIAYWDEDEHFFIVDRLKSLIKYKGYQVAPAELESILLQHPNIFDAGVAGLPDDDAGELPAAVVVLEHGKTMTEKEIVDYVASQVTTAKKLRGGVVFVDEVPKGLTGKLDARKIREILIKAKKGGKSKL
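Purified P. pyralis luciferase (10nM final) with 10uM D-luciferin and 10uM ATP (Km levels) in 50mM Tris acetate pH 7.5, 10mM Mg acetate, 0.01% Tween-20, 0.05% BSA; qHTS 6-point titration, ~60 µM downward; luminescence read.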
The depositor's hits bear a star; ? = inconclusive; . = no result shown; [ ] = remark or other dose. Compounds with a hit are over-represented: about 7.4% of the library has one in this group of screens. Calls follow the shape of the dose curve; as a rule, active = well fitted curve in the direction sought with a large enough effect; inconclusive = small, poorly fitted or top-dose-only effect, or another doubt; inactive = no such curve, though single readings can be large; an effect the other way counts as inactive or inconclusive. Potency is read from the fitted curve at half-maximal effect.

SMILES	NPC1 prom act	Luc counter	Rab9 prom act	SMN2 splice up	ELG1 genotox	FLuc counter
Cc1c(/C=N\NC(=O)c2ccc([N+](=O)[O-])cc2)cnn1C	1%	-5%	2%	0%	1%	-17%
CCN1CCC(O)([C@H](C(=O)O)c2ccccc2)CC1	.	-1%[7.66 µM]	.	-6%[9.22 µM]	.	.
Fc1cccc(Cl)c1/C=N/Nc1ccccn1	12%	-2%	0%	?	13%	-6%
N#Cc1nc(-c2ccc(Cl)cc2)oc1NCCc1ccccn1	?	1%	?	22%	8.2µM*	-10%
C/C(=N\NC(=O)c1cc(C(C)C)[nH]n1)c1ccncc1	?	.	?	.	9%	?
Clc1ccc(Br)cc1-c1nc(-c2ccncc2)no1	2%	-2%	22%	?	21µM*	?
COC(=O)[C@@H]1O[C@@H](SCCN)[C@@H](O)[C@H](O)[C@H]1O	.	-3%[7.66 µM]	.	1%[9.22 µM]	.	.
Cc1ccnc2c1ccc1ccccc12	-6%	.	13%	.	2%	17µM*
Cc1nn(-c2ccccc2)c(C)c1Cc1ccc(O)cc1	?	.	?	.	3%	24µM*
COc1ccccc1CNC(=O)c1csc(Cc2ccc(Cl)cc2)n1	-4%	-3%	0%	5%	-3%	0%
COc1cc(C(=O)N/N=C/c2sc(=O)n(-c3ccccc3)c2Cl)cc(OC)c1OC	-4%	3%	-8%	-4%	7%	6µM*
CCN(C(=O)c1ccco1)c1nc(-c2ccc(OC)cc2)cs1	3.2µM*	.	4µM*	.	?	12µM*
CC(=O)Nc1cccc(OCC(=O)Nc2ccccc2)c1	3.5µM*	-26%	3.2µM*	22µM*	10µM*	?
N#C[C@H](C(=O)O)C(c1c(Cl)cccc1Cl)[C@H](C#N)C(=O)O	.	0%[7.66 µM]	.	-7%[9.22 µM]	.	.
O=C(Nc1ccc(Br)cc1)NC1CCCCCCC1	2.2µM*	.	4µM*	.	?	6.7µM*
O=C(Nc1ccc(Br)c(Cl)c1)c1ccco1	?	-8%	3.5µM*	?	21µM*	21µM*
Fc1ccc(CNc2cc(-c3ccccc3)nc3nncn23)cc1	.	.	.	-19%	.	5%
CC(=O)C1CCC2C3CC(C)C4=CC(=O)CC[C@@]4(C)C3C(O)C[C@@]12C (some centres undefined)	.	-10%	.	-15%	.	.
O=C(c1cccs1)c1ccc(-c2cccs2)s1	?	7.9µM*	0.5µM*	?	?	0.3µM*
Cc1cc(C(=O)N/N=C/c2ccc(Cl)c([N+](=O)[O-])c2)c(C)n1-c1ccc(F)cc1	-8%	-4%	-10%	-21%	?	-11%
O=c1c(-c2ccc(F)cc2)nc2cncnc2n1C1CC1	.	-3%	.	-22%	.	.
COc1ccccc1NC(=O)c1ccc(NC(=O)C2CC2C)cc1 (centres undefined)	.	.	.	.	0%	.
Cc1cccc(C(=O)Nc2nc(C)c(C(=O)Nc3ccc4c(c3)CCC4)s2)c1	0%	-9%	-3%	?	9%	6.7µM*
Cc1c(O)c2ccccc2oc1=O	-2%	.	0%	.	1%	-5%
COc1ccc(-n2nc3cc(C)c(NC(=O)c4cccnc4)cc3n2)cc1	?	-4%	?	28%	?	1.1µM*
FCCCOc1ccc(-c2nccc(-c3ccc(Br)cc3)n2)cc1	-1%	0%	-4%	-12%	0%	-2%
O=C(/C=C/c1ccccc1)NCCOc1ccccc1	27%	-3%	?	?	?	24µM*
COC(=O)c1ccc(NC(=S)NC2CC3CCC2C3)cc1 (centres undefined)	23%	1%	23%	?	6%	21µM*
CN(C(=O)CSc1ncnc2sccc12)C1CCS(=O)(=O)C1 (centres undefined)	-1%	.	-2%	.	0%	4%
